# From PubChem BioAssay (NCI)
# About 83,000 compounds went through this panel and 20% of them were active in at least one assay; those are over-represented in the sample as a whole.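 Cells were grown in 96-well plates and exposed to the test compound at a single concentration for 48 hours; results are reported as percent growth, with values below 10 considered active.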 Values without a mark were called inactive. Active and inactive are the calls of the source.
# Tests used:
# Assay in all cases: NCI-60 one-dose screen, 48 h (100 = growth as untreated, 0 = no growth, -100 = all killed)
# Conditions in all cases: 10 µM unless noted
# MDA-MB-435 melanoma = system: MDA-MB-435 melanoma
# SW-620 colon = system: SW-620 colon
# MCF7 breast = system: MCF7 breast
# HCT-116 colon = system: HCT-116 colon
# HCC-2998 colon = system: HCC-2998 colon
# BT-549 breast = system: BT-549 breast
# KM12 colon = system: KM12 colon
SMILES,growth (MDA-MB-435 melanoma),growth (SW-620 colon),growth (MCF7 breast),growth (HCT-116 colon),growth (HCC-2998 colon),growth (BT-549 breast),growth (KM12 colon)
CSC1=Nc2c(c(C)c(-c3ccccc3)n2CCCN2CCCCC2)C2=NC(=O)C[C@H](C)N12,26.3%,61.5%,13.9%,42.9%,60.7%,,
COC(=O)c1ccc2c(c1)nc(-c1ccc(O)c(OC)c1)n2-c1cc(C(C)(C)C)[nH]n1,,104%,83.6%,93.5%,115%,108%,96.9%
Cc1scc2c1N(C(=O)CN1CCN(C)CC1)c1ccccc1NC2=O,,112%,,111%,103%,110%,113%
C=C(C)[C@H]1CC/C(C)=C/CC[C@]2(C)O[C@H]2CC/C(COC(C)=O)=C\C1=O,95.2%,109%,110%,95%,103%,,
CCOC(=O)C1=C(C)N2C(=NC3=C(CCC/C3=C\c3ccc(Cl)cc3)C2c2ccc(Cl)cc2)S1 (stereo not drawn),,-59.8% (active),-43.7% (active),-100% (active),-100% (active),-44.5% (active),-73.3% (active)
Cn1c(=O)c2c(nc(Br)n2CCC(=O)Nc2ccc(F)cc2)n(C)c1=O,,103%,100%,85.5%,103%,91.8%,107%
O=C(O)C(=O)O,96.4%,112%,98.4%,101%,,,102%
O=C(c1nn(-c2ccc(Cl)cc2)cc1O)n1nc(C(F)(F)F)cc1-c1ccccc1,48.1%,39.6%,44%,8.39% (active),43.2%,,50.8%
COc1ccc2[nH]c(-c3ccccc3)cc2c1,100%,102%,95%,100%,118%,,99.3%
CC1=CSC2=NCCN12,111%,102%,96.6%,111%,108%,,109%
CCN(CC)CCOc1ccc(C2=C(c3ccccc3)CCc3cc(OC)ccc32)cc1,-33.9% (active),-59% (active),-9.06% (active),5.52% (active),,,-18.4% (active)
CCN(CC)CCOc1ccccc1-n1c(C)ccc1-c1ccccc1,42.1%,36.7%,98.3%,,24.2%,,50.6%
O=C(/C=C/c1cccnc1)/C=C/c1cccnc1,-28.9% (active),-68.6% (active),-39.4% (active),-92.7% (active),-70.6% (active),,-85.1% (active)
CN1CCCC1c1cccnc1 (stereo not drawn),119%,108%,97.1%,104%,,,104%
C=C(C)[C@@H]1C/C=C(/C=O)CC[C@@H]2O[C@@]2(C)CC/C=C(\C)CC1,107%,115%,106%,105%,126%,,122%
CCCCC1Nc2nc(SC)n(C)c(=O)c2CN(Cc2ccccc2)C1=O (stereo not drawn),99.4%,107%,100%,97.3%,94.3%,,105%
CCOC(=O)C(C(C)=O)c1nc2sc3cc(Cl)ccc3n2c(=N)c1C#N (stereo not drawn),104%,98.4%,58.8%,103%,131%,,44.1%
C[C@]12C[C@H](O)[C@H]3[C@@H](CCC4=CC(=O)CC[C@@]43C)[C@@H]1CC[C@@H]2C(=O)CO,103%,99.1%,101%,106%,,,99.9%
C[n+]1c2ccccc2c(Nc2ccc(N3CCCCC3)cc2)c2[nH]c3ccccc3c21,-96.4% (active),-90.8% (active),-74.6% (active),-98.7% (active),-96.1% (active),,-96.5% (active)
O=C1CC(C(F)(F)F)=NN1C(=O)c1nn(-c2ccc(Cl)cc2)cc1O,95.3%,97.1%,102%,74.1%,89.7%,,79.9%
O=[N+]([O-])c1ccc(N/N=C/c2c(O)ccc3ccccc23)nc1,58.5%,48.7%,17.3%,25.9%,54.2%,,44.2%
Cc1c(C(N)=O)sc2ncn(CC(=O)Nc3ccc(Cl)cc3)c(=O)c12,106%,106%,108%,105%,118%,,117%

SMILES,growth (MDA-MB-435 melanoma),growth (SW-620 colon),growth (MCF7 breast),growth (HCT-116 colon),growth (HCC-2998 colon),growth (BT-549 breast),growth (KM12 colon)
CCCCCCC(C)(O)c1ccccc1 (stereo not drawn),106%,107%,97.4%,109%,102%,,107%
NC(=O)c1ccccc1NC(=O)c1ccccc1Cl,105%,108%,115%,103%,116%,,105%
COc1ccc(Cn2cc3c(c2-c2ccccc2)CCc2cncnc2-3)cc1,0.92% (active),27.5%,39.4%,27.2%,53.1%,,26.6%
COc1ccc(/C=N\Nc2ccc([N+](=O)[O-])cn2)cc1OC,72.9%,61.5%,74.7%,17.1%,99.7%,,44.1%
Cc1cc(C)n(C(=O)c2nn(-c3ccc(Cl)cc3)cc2O)n1,32.1%,81.4%,81%,8.59% (active),82.8%,,36.3%
O=C(O)c1ccccc1C(=O)OC1CCCC2CCCC21 (stereo not drawn),118%,111%,94.6%,112%,98.5%,,106%
Oc1ccccc1C=Nc1ccccc1N=Cc1ccccc1O.[Cu+2],,83.4%,27.6%,57.9%,74.2%,,44.6%
CCC(CCC(C)C1CCC2C3CC=C4CC(O)CCC4(C)C3CCC12C)C(C)C (stereo not drawn) (tested in a mixture with another compound),85%,,95.8%,79%,-53.1% (active),,91.4%
C[n+]1c2ccccc2c(NC2CCNCC2)c2[nH]c3ccccc3c21,30.9%,16.1%,1.07% (active),4.09% (active),-7.7% (active),,-11.4% (active)
CC(=O)Nc1ccc2c(c1)Cc1c(F)c(F)c(F)c(F)c1-2,101%,103%,86.7%,86.3%,,,92.8%
CC(C)(C)c1ccc(S(=O)(=O)O)s1,,108%,98%,107%,112%,,112%
Nc1cc(Cl)c(S(N)(=O)=O)cc1S(N)(=O)=O,113%,107%,96.2%,121%,,,105%
O=C1NCC(Nc2ccc(Br)cc2Cl)C(=O)N1 (stereo not drawn),111%,100%,103%,102%,116%,,108%
C=C(C)[C@H]1CC/C(C)=C/CC[C@]2(C)O[C@H]2CC/C(C=O)=C\C1O (stereo partly drawn),120%,108%,97.2%,105%,111%,,114%
COc1ccc(C2=NN(C(C)=O)C(c3cc(OC)c(OC)c(OC)c3)C2)cc1 (stereo not drawn),34.1%,98%,89.8%,103%,94.9%,,60.5%
CCN(CC)CCCCNc1c2ccccc2[n+](C)c2c1[nH]c1ccccc12,-77.1% (active),-7.04% (active),-7.18% (active),0.472% (active),-56.4% (active),,-12.9% (active)
Nc1nc(Cl)c2[nH]cnc2n1,102%,105%,108%,104%,-51.2% (active),,109%
CNc1ccc(CSc2ccc(Cl)cc2)cc1,87.3%,109%,96.2%,91.3%,118%,,111%
CCCOc1ccc2c(c1)CC[C@@H]1[C@@H]2CC[C@@]2(C)[C@H]1CC[C@]2(C)O,84.3%,,101%,83.9%,74.7%,,
CCOC(=O)C(Cc1ccccc1)(C(=O)OCC)C(Br)C(=O)c1ccccc1 (stereo not drawn),77.3%,39.8%,56.9%,53.3%,100%,,97.9%
C[n+]1ccc(Nc2ccc(NC(=O)c3ccc(Nc4cc[n+](C)c5ccc(N)cc45)cc3)cc2)cc1,88.7%,105%,96.2%,95%,-27.7% (active),,109%
C=CCOc1ccc2c(c1)CC[C@@H]1[C@@H]2CC[C@@]2(C)[C@H]1CC[C@]2(C)O,,64.3%,117%,94.4%,94.8%,,58.2%
